Targets with a hit are over-represented here; the source holds about 7,900 in all. About 0.6% of all pairs of compound and target were hits.
Assays:
Assay in all cases: log2 fold change, soluble protein after heating vs DMSO (PISA); higher = thermal stabilisation; K562 cells, 10 uM, 30 min; active = over 0.2 and 3.5 SD of the protein, either way, in both replicates (recomputed)
[1] = compound: C1=CC=C(C=C1)[C@H](COC2=CC3=C(C=C2)NC(=O)N3)NC(=O)C4=CC=CN(C4=O)CC5=CC(=C(C=C5)F)F
Outline: (§1)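 Soluble protein was defined as the supernatant after 21,000xg for 90 min. It came from K562 cells at 2×10^6 cells/mL given 10 μM compound for 30 min, heated in aliquots for 3 min across 48°C-58°C, pooled, and extracted in PBS with 0.5% NP-40 at 4°C, and was quantified by TMTpro 16plex LC-MS/MS with equalised channel sums. Thermal stability against control samples, from duplicates, is reported as log2 fold change.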

[2] = compound: CC1=C(SC2=C1C(=N[C@H](C3=NN=C(N32)C)CC(=O)N)C4=CC=C(C=C4)Cl)C
Outline: as §1

[3] = compound: CC1=C2C(=CC=C1)N=C(N(C2=O)C3=CC=CC=C3C)CN4C=NC5=C(N=CN=C54)N
Outline: as §1

[4] = compound: Cc1sc2c(c1C)C(c1ccc(Cl)cc1)=N[C@@H](CC(=O)OC(C)(C)C)c1nnc(C)n1-2
Outline: as §1

[5] = compound: c1ccc([C@@H]2C[C@H]2NC2CCNCC2)cc1
Outline: as §1

Measured: log2 fold change

STK26 (UniProt Q9P289)
inactive: [1] -0.077 | [2] -0.029 | [3] -0.006 | [4] 0.004 | [5] 0.026

STK4 (UniProt Q13043)
inactive: [1] -0.008 | [2] 0.088 | [3] 0.057 | [4] 0.005 | [5] -0.001

SNRNP40 (UniProt Q96DI7)
inactive: [1] 0.054 | [2] -0.023 | [3] 0.007 | [4] 0.071 | [5] 0.022

SSB (UniProt P05455)
inactive: [1] -0.02 | [2] 0.088 | [3] 0.014 | [4] 0.007 | [5] 0.055

SUN2 (UniProt Q9UH99)
Chain of UniProt Q9UH99 (Q9UH99 whole entry, looked up): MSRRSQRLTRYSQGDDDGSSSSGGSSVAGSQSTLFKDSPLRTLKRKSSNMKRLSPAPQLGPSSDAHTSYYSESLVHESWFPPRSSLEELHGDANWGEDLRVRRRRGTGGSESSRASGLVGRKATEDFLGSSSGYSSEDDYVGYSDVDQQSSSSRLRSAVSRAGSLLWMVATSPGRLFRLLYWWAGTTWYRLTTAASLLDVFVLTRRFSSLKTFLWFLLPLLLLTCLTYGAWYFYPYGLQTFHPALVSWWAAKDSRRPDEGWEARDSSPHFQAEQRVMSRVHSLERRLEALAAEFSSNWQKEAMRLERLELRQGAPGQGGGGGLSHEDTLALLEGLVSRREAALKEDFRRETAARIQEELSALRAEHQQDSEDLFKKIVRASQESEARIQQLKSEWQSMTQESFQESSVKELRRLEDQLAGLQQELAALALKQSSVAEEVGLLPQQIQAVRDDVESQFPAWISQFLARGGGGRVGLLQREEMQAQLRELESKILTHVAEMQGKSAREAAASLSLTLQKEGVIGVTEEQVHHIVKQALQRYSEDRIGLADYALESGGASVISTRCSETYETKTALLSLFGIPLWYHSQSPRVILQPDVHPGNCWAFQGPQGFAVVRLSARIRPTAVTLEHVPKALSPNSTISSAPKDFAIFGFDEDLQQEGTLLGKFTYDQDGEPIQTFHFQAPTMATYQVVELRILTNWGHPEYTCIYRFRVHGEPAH
inactive: [1] 0.029 | [2] -0.004 | [3] -0.025 | [4] 0.025 | [5] -0.015

SYMPK (UniProt Q92797)
inactive: [1] -0.127 | [2] 0.034 | [3] 0.101 | [4] -0.006 | [5] 0.02

SUOX (UniProt P51687)
inactive: [1] 0.01 | [2] 0 | [3] 0.096 | [4] -0.011 | [5] -0.021

STEAP3 isoform 2 (UniProt Q658P3)
inactive: [1] -0.011 | [2] 0 | [3] 0.022 | [4] -0.034 | [5] -0.04

SNRPB2 (UniProt P08579)
inactive: [1] 0.083 | [2] 0.002 | [3] -0.044 | [4] 0.07 | [5] 0.02

SPART (UniProt Q8N0X7)
inactive: [1] -0.028 | [2] 0.043 | [3] 0.065 | [4] 0.018 | [5] -0.002

SUMO1 (UniProt P63165)
Chain of UniProt P63165 (P63165 whole entry, looked up): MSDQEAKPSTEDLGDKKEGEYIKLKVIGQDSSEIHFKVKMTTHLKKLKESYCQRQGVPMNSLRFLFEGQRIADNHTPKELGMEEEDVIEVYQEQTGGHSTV
inactive: [1] -0.004 | [2] -0.097 | [3] -0.048 | [4] 0.231 | [5] 0.152

SRSF10 (UniProt O75494)
inactive: [1] 0.001 | [2] -0.475 | [3] -0.187 | [4] 0.249 | [5] 0.17

STX7 (UniProt O15400)
inactive: [1] 0.023 | [2] 0.01 | [3] 0.027 | [4] -0.011 | [5] -0.011

SLC25A42 (UniProt Q86VD7)
inactive: [1] 0.073 | [2] 0.051 | [3] -0.019 | [4] -0.005 | [5] 0.003

TGFBR1 isoform 2 (UniProt P36897)
Chain of UniProt P36897 (P36897 whole entry, looked up): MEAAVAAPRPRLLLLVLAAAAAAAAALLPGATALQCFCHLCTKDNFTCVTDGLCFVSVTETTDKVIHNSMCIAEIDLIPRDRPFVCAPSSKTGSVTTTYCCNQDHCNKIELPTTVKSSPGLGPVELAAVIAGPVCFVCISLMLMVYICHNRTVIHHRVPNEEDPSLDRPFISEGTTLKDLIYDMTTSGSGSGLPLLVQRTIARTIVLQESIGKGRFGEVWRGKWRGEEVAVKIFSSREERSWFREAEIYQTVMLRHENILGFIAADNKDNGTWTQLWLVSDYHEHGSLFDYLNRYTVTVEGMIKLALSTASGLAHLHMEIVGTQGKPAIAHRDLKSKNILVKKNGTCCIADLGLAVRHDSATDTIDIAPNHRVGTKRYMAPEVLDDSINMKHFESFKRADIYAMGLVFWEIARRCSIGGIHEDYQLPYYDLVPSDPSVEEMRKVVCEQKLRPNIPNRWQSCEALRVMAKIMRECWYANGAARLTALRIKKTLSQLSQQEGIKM
inactive: [1] -0.001 | [2] 0.029 | [3] -0.047 | [4] -0.029 | [5] 0.026

SNUPN (UniProt O95149)
Chain of UniProt O95149 (O95149 whole entry, looked up): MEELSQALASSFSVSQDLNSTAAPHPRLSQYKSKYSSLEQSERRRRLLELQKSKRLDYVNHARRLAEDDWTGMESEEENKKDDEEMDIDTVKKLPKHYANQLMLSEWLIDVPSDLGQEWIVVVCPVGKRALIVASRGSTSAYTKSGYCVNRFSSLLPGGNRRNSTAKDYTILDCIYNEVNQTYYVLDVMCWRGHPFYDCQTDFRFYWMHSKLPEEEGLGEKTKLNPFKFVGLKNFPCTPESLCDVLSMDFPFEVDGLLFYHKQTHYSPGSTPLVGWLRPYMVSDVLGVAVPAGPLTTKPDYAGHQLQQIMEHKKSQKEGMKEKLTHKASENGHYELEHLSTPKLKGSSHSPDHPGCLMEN
inactive: [1] -0.027 | [2] 0.051 | [3] 0.067 | [4] 0.03 | [5] 0.021

SRI (UniProt P30626)
Chain of UniProt P30626 (P30626 whole entry, looked up): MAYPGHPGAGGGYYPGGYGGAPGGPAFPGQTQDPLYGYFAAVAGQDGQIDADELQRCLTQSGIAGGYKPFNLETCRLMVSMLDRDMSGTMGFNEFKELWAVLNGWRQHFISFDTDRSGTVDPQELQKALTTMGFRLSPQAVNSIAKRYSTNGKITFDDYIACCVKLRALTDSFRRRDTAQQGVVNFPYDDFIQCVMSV
inactive: [1] -0.034 | [2] 0.111 | [3] 0.043 | [4] -0.093 | [5] -0.064

SLC38A2 (UniProt Q96QD8)
Chain of UniProt Q96QD8 (Q96QD8 whole entry, looked up): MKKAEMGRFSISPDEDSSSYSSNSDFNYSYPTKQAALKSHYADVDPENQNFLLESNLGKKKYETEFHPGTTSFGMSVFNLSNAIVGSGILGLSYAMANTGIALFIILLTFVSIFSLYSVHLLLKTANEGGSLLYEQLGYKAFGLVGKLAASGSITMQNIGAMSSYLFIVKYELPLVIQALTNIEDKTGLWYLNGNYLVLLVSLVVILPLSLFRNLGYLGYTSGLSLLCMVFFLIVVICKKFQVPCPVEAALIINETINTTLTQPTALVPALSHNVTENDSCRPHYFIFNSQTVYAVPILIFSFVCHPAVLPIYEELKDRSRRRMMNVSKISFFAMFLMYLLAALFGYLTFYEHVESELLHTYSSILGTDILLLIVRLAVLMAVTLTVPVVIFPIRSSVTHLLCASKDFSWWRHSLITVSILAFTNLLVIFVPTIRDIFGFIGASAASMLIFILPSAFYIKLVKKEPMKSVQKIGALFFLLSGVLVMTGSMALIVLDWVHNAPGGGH
inactive: [1] -0.006 | [2] 0.044 | [3] 0.024 | [4] -0.028 | [5] 0.035

SNX5 (UniProt Q9Y5X3)
Chain of UniProt Q9Y5X3 (Q9Y5X3 whole entry, looked up): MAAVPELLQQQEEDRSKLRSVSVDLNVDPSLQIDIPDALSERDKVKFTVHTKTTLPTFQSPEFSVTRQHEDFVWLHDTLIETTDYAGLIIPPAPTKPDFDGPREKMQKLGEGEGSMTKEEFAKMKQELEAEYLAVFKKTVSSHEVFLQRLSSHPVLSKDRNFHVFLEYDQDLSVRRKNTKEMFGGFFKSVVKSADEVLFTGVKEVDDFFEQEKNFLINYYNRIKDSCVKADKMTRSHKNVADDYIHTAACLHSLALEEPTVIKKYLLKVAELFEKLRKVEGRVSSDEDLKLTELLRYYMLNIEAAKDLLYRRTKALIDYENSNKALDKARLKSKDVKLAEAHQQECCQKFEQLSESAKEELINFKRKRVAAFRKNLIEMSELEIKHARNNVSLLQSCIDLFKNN
inactive: [1] -0.016 | [2] 0.045 | [3] 0.014 | [4] 0.04 | [5] -0.071

SNX11 (UniProt Q9Y5W9)
Chain of UniProt Q9Y5W9 (Q9Y5W9 whole entry, looked up): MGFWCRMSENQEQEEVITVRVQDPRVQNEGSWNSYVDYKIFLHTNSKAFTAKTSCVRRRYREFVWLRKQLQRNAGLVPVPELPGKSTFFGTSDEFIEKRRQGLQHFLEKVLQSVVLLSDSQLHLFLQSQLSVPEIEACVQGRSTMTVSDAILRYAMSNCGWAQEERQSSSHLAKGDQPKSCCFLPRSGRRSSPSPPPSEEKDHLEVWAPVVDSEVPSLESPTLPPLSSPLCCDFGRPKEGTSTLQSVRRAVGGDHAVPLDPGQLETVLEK
inactive: [1] 0.004 | [2] 0.063 | [3] 0.108 | [4] 0.057 | [5] -0.027

SSRP1 (UniProt Q08945)
inactive: [1] -0.027 | [2] 0.023 | [3] 0.087 | [4] -0.051 | [5] -0.016

SLC9A6 isoform 2 (UniProt Q92581)
inactive: [1] -0.007 | [2] 0.066 | [3] 0.068 | [4] -0.014 | [5] 0.047

TIMM44 (UniProt O43615)
Chain of UniProt O43615 (O43615 whole entry, looked up): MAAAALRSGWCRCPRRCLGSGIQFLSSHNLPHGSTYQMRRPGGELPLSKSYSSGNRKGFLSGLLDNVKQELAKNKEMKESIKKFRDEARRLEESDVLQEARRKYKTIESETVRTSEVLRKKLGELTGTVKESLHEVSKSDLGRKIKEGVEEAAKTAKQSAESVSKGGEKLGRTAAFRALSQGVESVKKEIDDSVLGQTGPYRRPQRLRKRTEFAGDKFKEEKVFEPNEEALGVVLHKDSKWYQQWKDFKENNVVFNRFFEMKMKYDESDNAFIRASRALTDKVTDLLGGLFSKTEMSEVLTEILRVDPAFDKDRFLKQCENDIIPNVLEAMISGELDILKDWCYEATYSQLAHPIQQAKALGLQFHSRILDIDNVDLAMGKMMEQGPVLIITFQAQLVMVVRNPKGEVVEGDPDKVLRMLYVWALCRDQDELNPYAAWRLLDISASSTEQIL
inactive: [1] -0.099 | [2] 0.043 | [3] 0.088 | [4] 0.008 | [5] -0.017

TCOF1 isoform 6 (UniProt Q13428)
Chain of UniProt Q13428 (Q13428 whole entry, looked up): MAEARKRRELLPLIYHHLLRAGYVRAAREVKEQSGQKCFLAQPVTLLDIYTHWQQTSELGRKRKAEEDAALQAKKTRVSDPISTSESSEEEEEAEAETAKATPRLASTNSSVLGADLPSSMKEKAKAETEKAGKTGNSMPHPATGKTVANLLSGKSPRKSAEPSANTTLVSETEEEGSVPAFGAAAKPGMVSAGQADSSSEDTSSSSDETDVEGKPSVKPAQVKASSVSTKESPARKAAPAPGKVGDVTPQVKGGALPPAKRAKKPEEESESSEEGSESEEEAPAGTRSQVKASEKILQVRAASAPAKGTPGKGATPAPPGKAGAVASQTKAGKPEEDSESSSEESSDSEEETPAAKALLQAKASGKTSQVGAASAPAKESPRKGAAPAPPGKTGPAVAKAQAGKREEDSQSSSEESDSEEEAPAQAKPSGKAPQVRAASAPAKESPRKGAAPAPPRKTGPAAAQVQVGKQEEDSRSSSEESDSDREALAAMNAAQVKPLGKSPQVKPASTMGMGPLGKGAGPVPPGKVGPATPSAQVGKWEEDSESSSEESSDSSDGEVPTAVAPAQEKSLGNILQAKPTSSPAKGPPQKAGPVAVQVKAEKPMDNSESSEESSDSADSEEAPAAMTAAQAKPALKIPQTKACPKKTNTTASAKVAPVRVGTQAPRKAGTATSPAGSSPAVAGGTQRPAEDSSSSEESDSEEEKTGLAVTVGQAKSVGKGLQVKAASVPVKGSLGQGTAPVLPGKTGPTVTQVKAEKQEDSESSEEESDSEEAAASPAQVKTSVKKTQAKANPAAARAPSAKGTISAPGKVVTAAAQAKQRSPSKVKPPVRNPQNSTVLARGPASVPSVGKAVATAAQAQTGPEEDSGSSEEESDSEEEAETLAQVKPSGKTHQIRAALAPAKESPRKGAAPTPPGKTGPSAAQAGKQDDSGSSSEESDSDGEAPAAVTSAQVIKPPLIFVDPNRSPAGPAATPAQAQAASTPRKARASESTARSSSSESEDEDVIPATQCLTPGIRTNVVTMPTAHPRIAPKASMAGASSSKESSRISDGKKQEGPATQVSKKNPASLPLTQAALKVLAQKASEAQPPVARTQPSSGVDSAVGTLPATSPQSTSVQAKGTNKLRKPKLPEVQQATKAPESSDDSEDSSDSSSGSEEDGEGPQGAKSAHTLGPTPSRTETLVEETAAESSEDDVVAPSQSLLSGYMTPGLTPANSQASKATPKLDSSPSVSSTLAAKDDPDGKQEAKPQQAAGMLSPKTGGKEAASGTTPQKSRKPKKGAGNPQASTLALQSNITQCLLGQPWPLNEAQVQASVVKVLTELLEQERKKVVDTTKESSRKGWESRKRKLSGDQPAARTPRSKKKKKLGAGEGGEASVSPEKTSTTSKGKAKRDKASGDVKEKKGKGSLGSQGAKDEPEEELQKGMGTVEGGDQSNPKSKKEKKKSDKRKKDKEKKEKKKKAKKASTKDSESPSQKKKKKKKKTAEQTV
inactive: [1] 0.209 | [2] 0.151 | [3] -0.251 | [4] 0.271 | [5] 0.029

Reference: the supplement of paper PMC10849652
